Mdm2 MdmX PPI = human Mdm2/MdmX binding inhibition | SaOS-2 split-luciferase Mdm2/MdmX complementation, luminescence | actives 3% (n = 330,000) | AID 485346 | O15151+Q00987 | inhibition, % at 8 µM;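 active = inhibition of at least 50% at 8 µM in the primary screen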
Target sequence (O15151 whole entry, looked up): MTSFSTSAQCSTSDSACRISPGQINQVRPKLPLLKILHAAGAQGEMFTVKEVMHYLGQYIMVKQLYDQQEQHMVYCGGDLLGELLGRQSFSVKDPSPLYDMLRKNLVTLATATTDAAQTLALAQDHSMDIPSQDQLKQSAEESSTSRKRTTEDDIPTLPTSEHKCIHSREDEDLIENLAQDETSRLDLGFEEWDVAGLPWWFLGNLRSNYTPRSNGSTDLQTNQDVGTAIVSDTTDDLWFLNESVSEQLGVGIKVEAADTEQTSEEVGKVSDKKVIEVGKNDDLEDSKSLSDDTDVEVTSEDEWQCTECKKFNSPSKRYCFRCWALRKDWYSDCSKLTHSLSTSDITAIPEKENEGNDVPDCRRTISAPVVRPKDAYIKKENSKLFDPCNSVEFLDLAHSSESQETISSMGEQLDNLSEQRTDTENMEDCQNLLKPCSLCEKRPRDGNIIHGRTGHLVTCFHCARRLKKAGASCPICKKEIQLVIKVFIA
Target sequence (Q00987 whole entry, looked up): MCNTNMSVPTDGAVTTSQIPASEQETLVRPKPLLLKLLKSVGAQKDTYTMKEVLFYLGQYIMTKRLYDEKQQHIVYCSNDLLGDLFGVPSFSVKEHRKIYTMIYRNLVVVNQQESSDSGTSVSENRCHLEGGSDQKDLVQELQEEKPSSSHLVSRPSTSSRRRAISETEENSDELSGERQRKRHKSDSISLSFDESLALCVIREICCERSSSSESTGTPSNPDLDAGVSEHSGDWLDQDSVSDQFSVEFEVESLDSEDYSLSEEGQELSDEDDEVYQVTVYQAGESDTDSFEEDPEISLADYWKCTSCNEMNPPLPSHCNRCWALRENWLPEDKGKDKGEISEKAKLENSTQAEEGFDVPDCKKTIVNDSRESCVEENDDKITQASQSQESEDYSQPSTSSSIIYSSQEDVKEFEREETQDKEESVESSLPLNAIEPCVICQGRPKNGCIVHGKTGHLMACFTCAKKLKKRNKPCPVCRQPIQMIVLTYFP
PAX8 inh HTS = lowers PAX8-driven luciferase in RMG-I cells; inhibition, % at 12.6 µM; actives 1.2% (n = 360,000); RMG-I TPO-luciferase reporter, SteadyGlo, 24 h;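 active = mean replicate inhibition at least 60% with every replicate also reaching 60%; inconclusive = only one of the two criteria is met; inactive = mean below 60% and not all replicates reaching 60%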;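 note: luciferase light reporting Pax8 driven TPO promoter activity; plate controls were median of neutral control wells for no effect and mitoxantrone controls for full effect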
Gli-Sufu block = blocks Gli-Sufu signaling in a luciferase reporter | Sufu-KO-LIGHT fibroblasts, Gli luciferase reporter luminescence | inhibition, % at 5 µM | actives 0.74% (n = 340,000);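 active = inhibition above about 55%, limit read from the data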;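 note: 0% = DMSO-treated cells and 100% = wells with medium but no cells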
CSC inhib = blocks cancer stem cells; AID 2717; cancer stem cell-like cells viability, luminescence; inhibition, % at 7.5 µM; actives 1.1% (n = 300,000); in the data active = inhibition above about 75%; inconclusive = no clear call, values can overlap the other calls; tested in HMLE shEcad cells
Shn3 3UTR inh = inhibitors of Schnurri-3 3'UTR reporter in osteoblasts; actives 0.52% (n = 360,000); Clone20 osteoblast Shn3 3'UTR firefly luciferase, 24 h; inhibition, % at 12.5 µM;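 active = mean inhibition of at least 75% with every replicate also reaching 75%; inconclusive = mean inhibition at least 75% but some replicate below; inactive = mean inhibition below 75%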;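 note: 0% = median of neutral control wells and 100% = pilot-screen positive control compound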
Beta apoptosis = blocks beta cell apoptosis; actives 0.8% (n = 300,000); protection from apoptosis, % (no concentration beside the values); INS-1E cytokine-induced death, ATP luminescence, 48 h; percent of positive-control rescue, neutral wells zero;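 active = Every replicate reaches about 75%, or at least half do and their mean reaches it too, limit read from the data; inconclusive = At least half of replicates reach the limit but their mean does not; inactive = Under half of replicates reach the limit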;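 note: 0% = cytokine-treated negative control wells and 100% = positive control rescue; higher means more ATP so stronger rescue from cytokine killing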
The depositor's hits bear a star; u = inconclusive; x = no result given. Only some compounds are listed: those with a hit (about 4% of all), similar ones and a draw of the others.

SMILES	Mdm2 MdmX PPI	PAX8 inh HTS	Gli-Sufu block	CSC inhib	Shn3 3UTR inh	Beta apoptosis
O=C(c1cc(-c2ccccc2)nc2ccccc12)N1CCCC1	-24	-1	-6	-19	-13	-11
CN(CC(=O)Nc1cccc(F)c1)C(=O)c1cn(-c2ccccc2)nc1-c1ccc(Cl)cc1	26	16	22	102*	-3	18
COc1ccc(NS(=O)(=O)c2ccc(N3CCCCC3)c(NC(=O)C(C)NC(N)=O)c2)cc1 (stereo not drawn)	-28	-21	9	-6	6	-2
C[C@@H]1CCCCO[C@H](CN(C)CC2CCCCC2)[C@H](C)CN([C@@H](C)CO)C(=O)c2cc(NC(=O)Nc3ccccc3)ccc2O1	x	78*	x	x	x	x
CCC(C)Sc1cccc(-c2nc3ccc(C)cn3c2NCc2ccccc2)c1 (stereo not drawn)	36	6	11	125*	76	u
O=[N+]([O-])c1cnc2ccccc2c1	9	16	-8	-5	1	-6
N#Cc1ccccc1Cn1cc(/C=C/[N+](=O)[O-])c2ccccc21	47	-7	9	x	96*	x
CC(C)(C)C(=O)NC(Nc1cccc2cccnc12)C(Cl)(Cl)Cl (stereo not drawn)	19	x	-1	x	39	78*
CN(CC(=O)Nc1cccc(F)c1)C(=O)CCCc1cccs1	9	97*	5	-4	30	-6
Cc1ccc2nc(N(CCN(C)C)C(=O)/C=C/c3cccs3)sc2c1	32	22	-6	-14	-6	10
CCN(CC)C(=O)C1CCCN(C(=S)Nc2cccc3ccccc23)C1 (stereo not drawn)	16	0	7	16	28	85*
Cc1ccc2ncnc(Nc3ccc(C)c(C)c3)c2c1	33	x	-2	80*	9	18
O=C(Nc1cc(C(F)(F)F)ccc1N1CCOCC1)C1=NN(c2ccccc2)C(=O)CC1	22	80*	20	32	8	28
CNS(=O)(=O)c1cccc(C(=O)OCc2cc(C(C)=O)ccc2OC)c1	3	-15	1	1	82*	-1
N#C[C@H]1[C@@H](c2ccc(C#Cc3ccc(F)cc3)cc2)[C@H](CO)N1C(=O)Nc1ccc(F)cc1	x	94*	x	x	x	x
COc1cccc(S(=O)(=O)N2CC[C@@H]3[C@@H](CO)Nc4ccc(-c5ccccc5OC)cc4[C@@H]32)c1	x	80*	x	x	x	x
N=c1c2c(-c3ccccc3)c(-c3ccccc3)n(Cc3ccco3)c2ncn1CCCn1ccnc1	x	30	26	38	11	6
Cc1ccccc1S(=O)(=O)N1C[C@H](O)COC[C@@H]2O[C@@H](CC(=O)O)CC[C@H]21	x	-2	x	x	x	x
COC(=O)C1=C(C(=O)OC)[C@]2([C@H]3CCCCN[C@@H](Cc4ccccc4)C(=O)N3Cc3ccccc3)C=C[C@H]1O2	47	74*	10	x	66	26
CC(C)=CCC/C(C)=C/CN1C(=O)N(c2ccc(F)cc2)[C@H]2C[C@@H](c3ccccc3)[C@@H](C)[C@@H](C(=O)N3CCOCC3)C[C@H]21	x	101*	x	x	x	x
CCCCCCCCN1C(=O)[C@@H](CC(=O)N2CCN(C(=O)c3ccco3)CC2)C[C@@]2(C(=O)OC)C1=C[C@H](C1CCCC1)O[C@@H]2C	x	73*	x	x	x	x
COc1cccc(NC(=O)C[C@H]2CC[C@H]3[C@@H](COc4ccc(NC(=O)C5CCOCC5)cc4C(=O)N3C)O2)c1	x	3	x	x	x	x
CO[C@H]1CC[C@@H]2CCN(C)C(=O)C[C@@H](c3ccccc3)CN(C)C(=O)c3cc(C#N)ccc3OC[C@@H]1O2	x	10	x	x	x	x
COc1ccc(C)c2sc(N(CCCN(C)C)C(=O)c3ccc(S(=O)(=O)N4CCc5ccccc5C4)cc3)nc12	x	u	31	-7	92*	x
C[C@H](O)C#Cc1ccc([C@H]2[C@@H](CO)N3CCCCN(C(=O)c4ccc(F)cc4)C[C@H]23)cc1	x	4	x	x	x	x
CN(Cc1ccc(Cl)c(Cl)c1)C(=O)c1cccc(S(=O)(=O)N2CCN(Cc3ccccc3)CC2)c1	19	34	12	x	87*	37
Cc1cccc2c(=O)cc(C(F)(F)F)[nH]c12	38	5	2	16	7	0
C[C@H]1CCCCO[C@@H](CN(C)Cc2ccc(C(=O)O)cc2)[C@@H](C)CN([C@@H](C)CO)C(=O)c2cc(NS(=O)(=O)c3ccc(Cl)cc3)ccc2O1	x	87*	x	x	x	x
C[C@@H]1CCCCO[C@@H](CN(C)Cc2ccc3c(c2)OCO3)[C@H](C)CN([C@@H](C)CO)C(=O)c2cc(NC(=O)c3ccccc3)ccc2O1	x	-1	x	x	x	x

Source: PubChem (several laboratories)
